Potency and affinity values are given separately. Active and inactive are the calls of the source. A call without a number means that no potency is given here. The rule behind the calls is not given here.
Experiment: HepG2 cell cytotoxicity, cytotoxicity control, set 4 (AID 504910)
Conditions: series mostly up to 50 µM

| SMILES | outcome |
| --- | --- |
| COc1ccc(NC(=O)CSc2nc3ccccc3c(=O)[nH]2)cc1 | inactive |
| Cc1nc(SCC(N)=O)[nH]c(=O)c1C | inactive |
| NC[C@H]1O[C@H](O[C@H]2[C@H](O)[C@@H](O[C@H]3O[C@H](CO)[C@@H](O)[C@H](N)[C@H]3O)[C@H](N)C[C@@H]2N)[C@H](O)[C@@H](O)[C@@H]1O | inactive |
| O=C(CSc1nc2c(c(=O)[nH]1)CCCC2)NC1CCCCC1 | inactive |
| NNC(=O)c1ccncc1 | inactive |
| O=c1[nH]c(SCc2ccccc2Cl)nc2c1CCCC2 | inactive |
| O=C(CSc1nc2c(c(=O)[nH]1)CCC2)NC1CCCCC1 | inactive |
| CCOC(=O)CSc1nc(C)c(C)c(=O)[nH]1 | inactive |
| O=C(CSc1nc2ccccc2c(=O)[nH]1)N1CCOCC1 | inactive |
| Nc1cc(=O)[nH]c(SCC(=O)NC2CCCCC2)n1 | inactive |
| Cc1cccc(/C=C/C(=O)c2ccc([N+](=O)[O-])o2)c1 | inactive |
| COc1cccc(NC(=O)CSc2nc3c(c(=O)[nH]2)CCC3)c1 | inactive |
| COC(=O)C(Nc1nc(SCC(=O)NC2CCCCC2)nc2ccccc12)c1ccccc1 (stereo not given) | inactive |
| Cn1c(SCC(=O)NC2CCCCC2)nc2ccccc2c1=O | inactive |
| CO[C@H]1/C=C/O[C@@]2(C)Oc3c(C)c(O)c4c(O)c(c(C=NN5CCN(C)CC5)c(O)c4c3C2=O)NC(=O)/C(C)=C\C=C\[C@H](C)[C@H](O)[C@@H](C)[C@@H](O)[C@@H](C)[C@H](OC(C)=O)[C@@H]1C | inactive |
| Cc1ccc(NC(=O)COC(=O)CCc2c[nH]c3ccccc23)cc1[N+](=O)[O-] | inactive |
| CC(Sc1nc2ccccc2c(=O)[nH]1)C(=O)NC1CCCCC1 (stereo not given) | inactive |
| CCC(Sc1nc2c(c(=O)[nH]1)CCC2)C(=O)Nc1cccc(OC)c1 (stereo not given) | inactive |
| CC(C)NC(=O)CSc1nc2ccccc2c(=O)[nH]1 | inactive |
| O=C(CSc1nccc(=O)[nH]1)NC1CCCCC1 | inactive |
| CN1CCC(NC(=O)CSc2nc3ccccc3c(=O)[nH]2)CC1 | inactive |
| Cc1cc(C)n2nc(N)c(N=Nc3ccccc3)c2n1 | inactive |
| CCC(Sc1nc2ccccc2c(=O)[nH]1)C(=O)NC1CCCCC1 (stereo not given) | inactive |
| NC(=O)c1cnccn1 | inactive |
| Cc1c[nH]c(=S)[nH]c1=O | inactive |
| NC(=O)CSc1nc2ccccc2c(=O)[nH]1 | inactive |
| O=C(CSc1ncccn1)NC1CCCCC1 | inactive |
| CCOC1OC(=O)C(Cl)=C1Nc1ccccc1C (stereo not given) | inactive |
| Cc1nc(SCC(=O)NC2CCCC2)[nH]c(=O)c1C | inactive |
| O=C(CSc1nc2ccccc2c(=O)[nH]1)NC1CCCCC1 | inactive |
